Source: PubChem BioAssay
A selection: hits, their analogues and other compounds. The true share with any hit is near 7.3%.
Tau ThT inhib – blocks human tau fibril formation measured by thioflavin T; P10636; 270,000 compounds, 2.1% hits; AID 1460; Potency, µM (doses to about 57.4 µM), inactives show top-dose activity, negative = inhibition, most hits filed as inhibitors; recombinant tau K18 P301L, heparin-induced fibrillization, ThT fluorescence; further: nearly all actives have a fitted effect of over 55% in size
Target sequence (P10636 561-689 P618L limits assumed): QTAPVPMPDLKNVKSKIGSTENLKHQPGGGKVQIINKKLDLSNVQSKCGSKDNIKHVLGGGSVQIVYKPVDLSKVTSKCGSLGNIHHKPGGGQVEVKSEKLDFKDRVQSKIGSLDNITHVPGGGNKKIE
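Heparin-induced (20 uM) aggregation of recombinant human K18 P301L tau, 15 uM unlabeled with 0.24 uM labeled, pH 7 acetate buffer, 6 hr at 37 C with compound. Fibrils quantified by 30 uM ThT fluorescence after 1 hr ambient incubation.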
RORg inh – blocks mouse ROR gamma transcriptional activity. Drosophila S2 Gal4-RORgamma UAS-luciferase reporter, 20 h. Potency, µM (titrated, usually from 53.6 µM), inactives show at the highest dose activity change, negative = inhibition, actives largely listed as inhibitors. 310,000 compounds, 5.4% hits; further: nearly all actives have a fitted effect of over 60% in size
Target sequence (P51450 whole entry, looked up, the tested form may be a part): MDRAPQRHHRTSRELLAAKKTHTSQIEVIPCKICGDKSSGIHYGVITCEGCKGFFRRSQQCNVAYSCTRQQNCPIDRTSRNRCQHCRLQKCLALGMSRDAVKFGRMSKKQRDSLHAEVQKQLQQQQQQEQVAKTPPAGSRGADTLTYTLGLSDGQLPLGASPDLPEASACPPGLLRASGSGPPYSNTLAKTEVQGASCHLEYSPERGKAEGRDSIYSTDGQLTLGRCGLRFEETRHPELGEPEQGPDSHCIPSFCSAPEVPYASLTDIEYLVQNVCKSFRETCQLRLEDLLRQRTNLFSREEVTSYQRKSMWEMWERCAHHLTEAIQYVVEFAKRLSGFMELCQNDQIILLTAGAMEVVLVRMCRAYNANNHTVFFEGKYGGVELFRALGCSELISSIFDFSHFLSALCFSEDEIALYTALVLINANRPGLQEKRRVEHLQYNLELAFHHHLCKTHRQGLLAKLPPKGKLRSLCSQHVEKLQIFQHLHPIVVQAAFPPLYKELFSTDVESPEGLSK
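Drosophila Schneider cells stably carrying a metallothionein-driven Gal4 DBD–ROR gamma fusion and a UAS-Photinus luciferase reporter were exposed to compound for 1 hr, then induced with copper sulfate (700 uM final) for 20 hr at ambient temperature before luminescence reading.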
Gal4-VP16 FLuc – counter-screen for ROR gamma inhibitors: Gal4-VP16 reporter | Drosophila S2 Gal4-VP16 UAS-luciferase, luminescence, 20 h | 310,000 compounds, 3.5% hits | AID 2546 | Potency, µM (top dose mostly 53.6 µM), for inactives: at the top dose activity, negative = inhibition, usual class: inhibitors;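 further: Gal4-VP16 expression switched on by copper sulfate through the metallothionein promoter; nearly all actives have a fitted effect of over 50% in size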
Tau fluor counter – counter-screen for tau fibril formation inhibitors. tau K18 P301L Alexa594 fluorescence, heparin fibrillization. Potency, µM (series often up to 57.7 µM), for the others: top-dose activity change, negative = decrease. 280,000 compounds, 0.93% hits; further: nearly all actives have a fitted effect of over 55% in size
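Human K18 P301L tau (15 uM unlabeled plus 0.24 uM Alexa 594-labeled, final) in 100 mM sodium acetate pH 7 was mixed with compound and 20 uM heparin and incubated 6 hr at 37 C.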
Tau fibril FP – inhibitors of human tau fibril formation; P10636; 280,000 compounds, 0.39% hits; K18 P301L tau heparin fibrillization, Alexa594 FP, 6 h; Potency, µM (series often up to 57.7 µM), for the others: at the highest dose activity, negative = inhibition, hits mostly inhibitors; further: nearly all actives have a fitted effect of over 55% in size
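Heparin (20 uM) drove fibril formation of recombinant tau K18 P301L, 15 uM unlabeled with 0.24 uM Alexa 594 label, for 6 hr at 37 C in 100 mM sodium acetate pH 7. Fluorescence polarization (555/632 nm) read 1 hr after 30 uM ThT.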
The depositor's hits bear a star; ? = inconclusive; . = not tested or not shown; [ ] = remark or other dose. The call rests on the fitted dose curve; in most records, active means well fitted curve in the direction sought with a large enough effect; inconclusive means small, poorly fitted or top-dose-only effect, or another doubt; inactive means no such curve, though single readings can be large; an effect the other way counts as inactive or inconclusive. On the % scale 0 is the no-effect control and ±100 the full control effect; potency means the concentration at half of the fitted maximal effect.

SMILES | Tau ThT inhib | RORg inh | Gal4-VP16 FLuc | Tau fluor counter | Tau fibril FP
COc1ccccc1C(=O)N/C(=C\c1cn(S(=O)(=O)N(C)C)c2ccccc12)C(=O)N1CCCCC1 | . | -16% | -7% | . | .
CC(C)c1ccc(/C=C/C(=O)N2CCCCCC2)cc1 | ? | 31% | 1% | -14% | 0%
Cc1cc(C)cc(C(=O)N2CC(=O)Nc3ccccc32)c1 | -6% | 1% | 11% | -7% | 1%
CCN(CC)c1ccc(/C=N/NC(=O)c2cccc(S(=O)(=O)N3CCOCC3)c2)c(O)c1 | -11% | 2.8µM* | 11µM* | ? | ?
N#C/C(=C\c1ccc(N2CCOCC2)o1)c1nc2ccccc2[nH]1 | 7.9µM* | 16µM* | 0% | ? | -11%
C=CCNC(=S)NN(c1ccccc1)c1ccccc1 | -6% | 2µM* | 6.3µM* | -5% | 4%
COc1ccc(C(=O)Nc2ccc(NC(=O)c3cccs3)cn2)cc1 | . | 0.22µM* | 9% | . | .
C/C=C/C1=Cc2ccccc2C(CC(=O)OC)N1C(=O)OC (configuration not stated) | 3%[11.5 µM] | . | . | 2%[11.6 µM] | 2%[11.6 µM]
O=S(=O)(Nc1nc2ccccc2nc1NCc1ccco1)c1ccc(Cl)cc1 | ? | -37% | 11µM* | -20% | 3%
COc1ccc(N2C(=O)[C@@H]3[C@H](C2=O)[C@H]2c4ccccc4C=CN2[C@@H]3C(C)=O)cc1 | 16µM* | 13% | -4% | -27% | ?
CC(NC(=O)C(=O)Nc1c2c(nn1-c1ccccc1)CSC2)c1ccccc1 (configuration not stated) | -12% | . | . | -13% | -13%
COc1cc(/C=C/C(=O)OCC(=O)Nc2ccc(C)c(S(=O)(=O)N3CCCCC3)c2)ccc1O | -8% | ? | -19% | 14µM*[quencher] | -3%
O=C1NN(c2ccccc2)C(=O)/C1=C/c1ccc(Sc2cccc3ccccc23)o1 | 13µM* | ? | ? | 14µM*[quencher] | ?
O=C(NNC1=Nc2ccccc2SC1)c1ccc(F)cc1 | -9% | ? | 3.5µM* | -15% | 6%
COc1ccc(C(=O)NC(=S)Nc2ccccc2[N+](=O)[O-])cc1OC | -10% | 7.1µM* | 17% | -11% | -8%
Cc1cc(C)cc(Nc2cc(C(=O)NCCCN(Cc3ccccc3)C(C)C)c3ccccc3n2)c1 | -16% | . | . | 2.8µM*[quencher] | ?
CCOC(=O)COc1ccc(C(=O)c2ccccc2)c(O)c1 | -7% | -6% | -6% | -8% | 6%
Cc1ccc(N=Nc2ccc(O)c3ncccc23)cc1 | ? | 0.056µM* | . | -11% | 8%
Nc1nc(-c2ccc(NC(=O)c3ccco3)cc2)cs1 | . | 10µM* | ? | . | .
C=C(C)CN=c1scc(C)n1/N=C/c1ccco1 | -6% | ? | -1% | -3% | 12%
COc1ccc(Cc2nc3ccc(C(=O)NCCCSC)cc3o2)cc1OC | . | ? | 2% | . | .
CC1=NN(c2ccc(C)cc2C)C(=O)C1C(c1cccc(O)c1)C1C(=O)N(c2ccc(C)cc2C)N=C1C (configuration not stated) | ? | 20% | -1% | -8% | -10%
COc1ccc(CCNC(=O)c2ccccc2)cc1 | . | 23% | 8% | . | .
Cn1nc(C(=O)N2CCN(c3ccc(F)cc3)CC2)c2c1-c1ccccc1SC2 | -11% | . | . | 7.1µM*[quencher] | -6%
NNC(=O)c1cc2sccc2s1 | -12% | -35% | 30% | -5% | 0%
SMILES | Tau ThT inhib | RORg inh | Gal4-VP16 FLuc | Tau fluor counter | Tau fibril FP
COc1ccc2ccccc2c1C1CC(=O)N2CN(Cc3ccco3)CSC2=C1C#N (configuration not stated) | ? | 10µM* | ? | -23% | ?
COCCCNC(=O)CSc1nc2c(sc3ccccc32)c(=O)n1CCc1ccc(OC)c(OC)c1 | 1% | . | . | -11% | -2%
FC(F)(F)c1ccc(/C=N/n2c(COc3ccccc3)n[nH]c2=S)cc1 | . | ? | -16% | . | .
O=C(NCCn1cc(SCc2ccc(C(F)(F)F)cc2)c2ccccc21)c1ccccc1F | ? | . | . | ? | -15%
CCN(CC)CCNC(=O)c1ccc2c(=O)n(C3CCCC3)c(=S)[nH]c2c1 | -7% | -37% | 1% | -27% | -12%
OCCNC(=S)NCc1ccccc1 | -4% | 11% | 4% | 4% | 10%
CC(=O)Nc1nc(C)c(-c2csc(Nc3cccc(C(C)=O)c3)n2)s1 | . | 11% | -23% | . | .
CCCC(=O)Nc1nc(C)c(-c2csc(Nc3cc(OC)ccc3OC)n2)s1 | ? | ? | -20% | 14µM*[quencher] | ?
C[C@@H](C(=O)O)c1ccc(C(=O)c2ccccc2)s1 | . | 13%[2.98 µM] | -3%[17 µM] | . | .
O=[N+]([O-])c1cc2c(cc1/C=N/Nc1nc(N3CCCC3)nc(N3CCCC3)n1)OCO2 | 5% | -18%[10 µM] | -10% | -2% | -1%
C#CCCCO/N=C1/C[C@@H](O)[C@@H](O)[C@@H]2[C@@H]3C(=O)N(Cc4ccc5c(c4)OCO5)C(=O)[C@H]3CC[C@@H]12 | -4%[11.5 µM] | 2%[10 µM] | -4%[10 µM] | 0%[11.6 µM] | -2%[11.6 µM]
Oc1[nH]c2ccc(Br)cc2c1N=NC(=S)NCC1CCCO1 (configuration not stated) | 16µM* | 1.4µM* | ? | 14µM*[quencher] | 6%
Cc1ccc(SC2CC(=O)N(c3ccc4c(c3)OCCO4)C2=O)cc1 (configuration not stated) | ? | -84% | ? | -7% | 6%
FC(F)(F)c1cccc(-c2nnc3ccc(C(F)(F)F)cn23)c1 | -3% | 10µM* | -4% | -5% | 0%
O=C(NC(=S)Nc1ccc(N2CCOCC2)cc1)c1cccc(Cl)c1 | 13µM* | 2.5µM* | 11µM* | ? | 9%
CCc1ccc(NC(=S)N(CCN2CCOCC2)Cc2ccccc2F)cc1 | -10% | 14µM* | ? | -16% | -5%
COc1ccc(C)cc1Nc1nc2cc(Cl)c(Cl)cc2nc1-n1nc(C)cc1C | 3% | . | . | 0% | -2%
Cc1ccc(NC(=S)NCc2ccc(F)cc2)c(C)c1 | . | 5.6µM* | 5.6µM* | . | .
CCOc1ccc(NC(=O)N(CCN2CCOCC2)Cc2ccc3c(c2)CCCN3CC)cc1 | ? | 12% | -2% | -20% | 1%
Cc1ccccc1NC(=O)CSc1ncc2c(n1)-c1ccccc1N(C)S2(=O)=O | -3% | . | . | -16% | ?
O=C(CCc1ccccc1)N/N=C/c1cc(Br)ccc1O | 2% | 2% | -13% | -6% | 1%
COc1ccccc1OCCn1c(=O)n(C)c2ccccc21 | -1% | 27% | -8% | 3% | 4%
Clc1cccc(Cl)c1/C=N/Nc1c(Cl)cncc1Cl | -5% | ? | 7% | -26% | -9%
Cc1ccc(NS(=O)(=O)c2ccc3[nH]c4c(c3c2)CCCC4)cc1N(C)C | -7% | . | . | 22µM*[quencher] | 13%
Cc1oc2cc3oc(=O)c(CCC(=O)NCc4ccccn4)c(C)c3cc2c1C | . | 6.3µM* | ? | . | .
